Experimental findings from the supplement of paper PMC8866396 are described below.

One assay has as its system IL-6-GFP PC-9GR. The experiment in a line: cell viability (CCK-8 OD) relative to DMSO control (fraction of control); higher = more viable cells. The note with it: compound concentration: 10 uM; treatment time: 48 h. The method, boiled down: (§1)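 In 96-well plates, 3000 cells/well of PC-9 or PC-9GR lung cancer cells with lentiviral IL-6-GFP overexpression received each compound of a purchased 510-compound library at a final 10 μM for 48 h. Viability, measured by CCK-8 absorbance, is each well's optical density relative to the vehicle control well. Data come from two independent replicates.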

For another assay, the system named is IL-6-GFP PC-9. The assay is described as above. The settings on record: compound concentration: 10 uM; treatment time: 48 h. A digest of the protocol: as §1

SMILES strings stand for the structures. ± gives the standard deviation of the averaged measurements.

`CC(=O)Oc1ccccc1C(=O)O` [Aspirin]: the cell viability was 1.05 ± 0.027 in the assay on IL-6-GFP PC-9GR and 1.23 ± 0.12 in the assay with IL-6-GFP PC-9.

As to `O=C(CCCc1ccccc1)[O][Na]` [Sodium Phenylbutyrate], the cell viability in the assay on IL-6-GFP PC-9GR amounted to 0.51 ± 0.067; in the assay on IL-6-GFP PC-9 it was 0.0369 ± 0.035.

`Cc1cccc(N(C)C(=S)Oc2ccc3ccccc3c2)c1` [Tolnaftate]: the cell viability in the assay with IL-6-GFP PC-9GR is 1.38 ± 0.047; in the assay with IL-6-GFP PC-9, 0.8891 ± 0.0065.

Regarding `CC(C)C(=O)Nc1ccc([N+](=O)[O-])c(C(F)(F)F)c1` [Flutamide], the cell viability in the assay with IL-6-GFP PC-9GR was 1.18 ± 0.054; with IL-6-GFP PC-9, 1.2 ± 0.53.

Turning to `COc1ccc2cc1Oc1ccc(cc1)CC1c3cc(c(OC)cc3CCN1C)Oc1c(O)c(OC)cc3c1C(C2)N(C)CC3` (single isomer, unassigned; (+)) [(+)-Fangchinoline], the values for the cell viability in the assay with IL-6-GFP PC-9GR and with IL-6-GFP PC-9 were 0.731 ± 0.36 and 0.678 ± 0.23, respectively.

For the molecule `COc1c(OC2OC(CO)C(O)C(O)C2O)cc2c(c1OC)-c1ccc(SC)c(=O)cc1C(NC(C)=O)CC2` (stereo not given) [Thiocolchicoside], the cell viability with IL-6-GFP PC-9GR amounted to 1.18 ± 0.26; in the assay with IL-6-GFP PC-9, 1.2 ± 0.12.

On to `CCCC1CC(C(=O)NC(C(C)O)C2OC(SC)C(O)C(O)C2O)N(C)C1.Cl` (stereo not given) [Lincomycin HCl], for which the cell viability in the assay on IL-6-GFP PC-9GR was 1.13 ± 0.27; in the assay on IL-6-GFP PC-9, 0.958 ± 0.048.

With `C#Cc1cccc(Nc2ncnc3cc4c(cc23)OCCOCCOCCO4)c1` [Icotinib], the cell viability with IL-6-GFP PC-9GR was 1.18 ± 0.048; in the assay on IL-6-GFP PC-9, 0.58 ± 0.11.

As to `CC(=O)c1c(C)c2cnc(Nc3ccc(N4CCNCC4)cn3)nc2n(C2CCCC2)c1=O.Cl`, the cell viability amounted to 0.661 ± 0.17 with IL-6-GFP PC-9GR and 0.694 ± 0.11 in the assay on IL-6-GFP PC-9.

Turning to `CC1Oc2cc(cnc2N)-c2c(nn(C)c2C#N)CN(C)C(=O)c2ccc(F)cc21` (stereo not given), the cell viability in the assay with IL-6-GFP PC-9GR amounted to 0.802 ± 0.14; in the assay on IL-6-GFP PC-9, 0.945 ± 0.12.

As to `CC(=O)[N-]S(=O)(=O)c1ccc(N)cc1.[Na+]` [Sulfacetamide Sodium], the cell viability turned out to be 0.982 ± 0.12 with IL-6-GFP PC-9GR and 1.1 ± 0.014 in the assay on IL-6-GFP PC-9.

For the molecule `Cc1c(O)c(C)c2c(c1O)C(=O)CC(c1ccc(O)cc1)O2` (stereo not given) [Farrerol], the cell viability with IL-6-GFP PC-9GR worked out at 1.19 ± 0.11; in the assay with IL-6-GFP PC-9, 1.05 ± 0.037.

As to `CC(C(=O)O)c1ccc(C(=O)c2ccccc2)s1` (stereo not given) [Tiaprofenic acid], the cell viability with IL-6-GFP PC-9GR is 0.905 ± 0.037; with IL-6-GFP PC-9, 1.04 ± 0.17.

With `CC(C(=O)O)c1ccc(CC2CCCC2=O)cc1` (stereo not given) [Loxoprofen], the cell viability stood at 1.04 ± 0.028 with IL-6-GFP PC-9GR and 1.29 ± 0.05 in the assay with IL-6-GFP PC-9.

In the case of `Cc1c(Cl)cccc1Nc1ccccc1C(=O)O` [Tolfenamic Acid], the cell viability in the assay on IL-6-GFP PC-9GR amounted to 1.39 ± 0.44; in the assay on IL-6-GFP PC-9 it was 1.18 ± 0.046.

For `N#Cc1cc(NC(=O)C(=O)O)c(Cl)c(NC(=O)C(=O)O)c1.NC(CO)(CO)CO.NC(CO)(CO)CO` [Lodoxamide Tromethamine], the cell viability came out at 1.14 ± 0.25 in the assay on IL-6-GFP PC-9GR and 1.09 ± 0.083 with IL-6-GFP PC-9.

Turning to `NC(CC(=O)N1CCn2c(nnc2C(F)(F)F)C1)Cc1cc(F)c(F)cc1F.O.O=P(O)(O)O` (stereo not given) [Sitagliptin phosphate monohydrate], the cell viability in the assay with IL-6-GFP PC-9GR worked out at 0.836 ± 0.12; with IL-6-GFP PC-9, 0.812 ± 0.47.

With `CCOC(=O)c1ccc(OC(=O)CCCCCNC(=N)N)cc1.CS(=O)(=O)O` [Gabexate Mesylate], the cell viability in the assay with IL-6-GFP PC-9GR was found to be 1.14 ± 0.069; in the assay on IL-6-GFP PC-9 it was 0.801 ± 0.071.

Regarding `CC1CC2C(C(O)CC3(C)C2CCC3(O)C(=O)COC(=O)CCC(=O)O)C2(C)C=CC(=O)C=C12` (stereo not given) [Methylprednisolone hemisuccinate], the results for the cell viability in the assay on IL-6-GFP PC-9GR and with IL-6-GFP PC-9 were 0.848 ± 0.037 and 0.911 ± 0.24, respectively.

Turning to `CCOc1ccc(Cc2cc(C3OC(CO)C(O)C(O)C3O)ccc2Cl)cc1` (stereo not given) [Dapagliflozin], the cell viability with IL-6-GFP PC-9GR came out at 1.37 ± 0.23; in the assay with IL-6-GFP PC-9, 1.74 ± 0.67.

Consider `CS(=O)(=O)c1ccc(C(=O)Nc2ccc(Cl)c(-c3ccccn3)c2)c(Cl)c1` [Vismodegib (GDC-0449)], for which the values for the cell viability in the assay on IL-6-GFP PC-9GR and in the assay on IL-6-GFP PC-9 were 1.05 ± 0.072 and 0.311 ± 0.32, respectively.

On to `O=c1ccc2cc3ccoc3cc2o1` [Psoralen], for which the cell viability in the assay on IL-6-GFP PC-9GR worked out at 0.808 ± 0.11; in the assay on IL-6-GFP PC-9, 1.13 ± 0.057.

As for `CN1CCC(NC(=O)Nc2ccc(C#N)cc2)CC1c1nc2ccccc2[nH]1` (stereo not given), the cell viability is 0.848 ± 0.016 with IL-6-GFP PC-9GR and 1.21 ± 0.033 in the assay on IL-6-GFP PC-9.

As for `Cc1ccc(C(=O)c2ccc(CC(=O)O)n2C)cc1` [Tolmetin], the cell viability in the assay with IL-6-GFP PC-9GR is 1.11 ± 0.13; in the assay on IL-6-GFP PC-9, 1.29 ± 0.02.

As for `CC(=O)OC1(C(C)=O)CCC2C3CC(C)C4=CC(=O)C=CC4(C)C3(F)C(O)CC21C` (stereo not given) [Fluorometholone Acetate], the cell viability amounted to 0.701 ± 0.05 with IL-6-GFP PC-9GR and 0.947 ± 0.087 in the assay with IL-6-GFP PC-9.

Regarding `CNC(=NC#N)NCCSCc1nc[nH]c1C` [Cimetidine], the cell viability came to 1.56 ± 0.74 with IL-6-GFP PC-9GR and 1.15 ± 0.23 in the assay on IL-6-GFP PC-9.

As for `CCCCC(=O)OC1(C(=O)CO)C(C)CC2C3CCC4=CC(=O)C=CC4(C)C3(F)C(O)CC21C` (stereo not given) [Betamethasone Valerate], the results for the cell viability in the assay on IL-6-GFP PC-9GR and with IL-6-GFP PC-9 were 1.11 ± 0.14 and 0.804 ± 0.026, respectively.

Consider `COc1ccc(C2OCC3C(c4cc(OC)c(OC)c(OC)c4)OCC23)cc1OC` (stereo not given) [Magnolin], for which the cell viability with IL-6-GFP PC-9GR amounted to 0.791 ± 0.087; with IL-6-GFP PC-9 it was 1.08 ± 0.081.

For `Cc1nc(Nc2ncc(C(=O)Nc3c(C)cccc3Cl)s2)cc(N2CCN(CCO)CC2)n1.O` [Dasatinib Monohydrate], the cell viability in the assay with IL-6-GFP PC-9GR was 0.687 ± 0.054; in the assay on IL-6-GFP PC-9, 0.488 ± 0.059.

On to `CCCCC(CC)CN1CN(CC(CC)CCCC)CC(C)(N)C1` (stereo not given) [Hexetidine], for which the cell viability in the assay with IL-6-GFP PC-9GR is 1.58 ± 0.49; in the assay on IL-6-GFP PC-9, 1.15 ± 0.07.
